The text below walks through data of PubChem BioAssay (NCI).

Experiment [1] in a line: NCI Yeast Anticancer Drug Screen. Data for the rad50 strain (AID 155).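 Also: 0% = growth of vehicle-only cultures of the same strain.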 The conditions noted are these: S. cerevisiae rad50 strain growth inhibition, stronger effect = higher value. The method in brief: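 DNA repair mutant yeast, compound exposure, growth read-out; inhibition is taken relative to vehicle.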
Experiment [2] in a line: NCI Yeast Anticancer Drug Screen. Data for the mec2-1 strain (AID 157). Conditions: S. cerevisiae mec2-1 strain, stronger effect = higher value. The method in brief: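 Compounds were applied to mec2-1 yeast cells. Their growth was then compared with that of vehicle-treated cultures to give growth inhibition.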
Experiment [3] can be described thus: NCI Yeast Anticancer Drug Screen. Data for the sgs1 mgt1 strain (AID 161).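 Also: 0% = growth of cultures given vehicle only.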 The conditions noted are these: S. cerevisiae sgs1 mgt1 strain, stronger effect = higher value. The procedure, abridged:
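Percent growth inhibition was derived by comparing compound-exposed mutant yeast with vehicle-exposed cultures. The strain carries alterations in DNA damage repair.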

A short description of experiment [4]: NCI Yeast Anticancer Drug Screen. Data for the cln2 rad14 strain (AID 165).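 Also: 0% = growth equal to vehicle treated cultures.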 Conditions: S. cerevisiae cln2 rad14 strain, stronger effect = higher value. The method in brief:
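Strain: cln2 rad14 yeast, altered in cell cycle control and DNA damage repair. Read-out: growth inhibition vs vehicle.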

Experiment [5] is described as follows: NCI Yeast Anticancer Drug Screen. Data for the bub3 strain (AID 167). Conditions: S. cerevisiae bub3 mutant strain, stronger effect = higher value. The method in brief: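 In this screen, a yeast mutant lacking normal mitotic checkpoint function is challenged with compound. Relative growth versus vehicle gives the inhibition value.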
A short description of experiment [6]: NCI Yeast Anticancer Drug Screen. Data for the mlh1 rad18 strain (AID 175). Conditions: S. cerevisiae mlh1 rad18 strain growth inhibition, stronger effect = higher value. The method in brief: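 A repair-deficient yeast strain is exposed to test compound, and growth is scored relative to vehicle-treated controls.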
The mark [7] stands for this setting: at 5.0 µM (retest, dose inferred, filed as 0.5).
Where [8] appears, read: at 50.0 µM (retest, dose inferred, filed as 5.0).

About 79,000 compounds went through this panel and 15% of them were active in at least one assay; those are over-represented in the sample as a whole. Unmarked numbers belong to inactive results. The source made the active and inactive calls. Rule as the data show it: active = growth inhibition above about 70%; inactive = the rest.

On to `C[N+]1(C)CCCC(OCCCCCCCCCCCCCCOC2CCC[N+](C)(C)C2)C1` (configuration not stated), for which the growth inhibition in experiment [1] (setting [7]) is 14%; in experiment [1] (setting [8]) it was 95% (active); in experiment [1] (at 50.0 µM), 87.9% (active); in experiment [2] (setting [7]), 34%; in experiment [2] (setting [8]), 98% (active); in experiment [2] (at 50.0 µM), 80.5% (active). Also, the growth inhibition in experiment [3] (setting [7]) was 35%; in experiment [3] (setting [8]) it was 97% (active); in experiment [3] (at 50.0 µM), 98.8% (active); in experiment [4] (setting [7]), 37%; in experiment [4] (setting [8]), 92% (active); in experiment [4] (at 50.0 µM) it was 98.2% (active). Besides, the growth inhibition in experiment [5] (setting [7]) is 37%; in experiment [5] (setting [8]) it was 94% (active); in experiment [5] (at 50.0 µM) it was 97.6% (active); in experiment [6] (setting [7]), 77% (active); in experiment [6] (setting [8]) it was 97% (active); in experiment [6] (at 50.0 µM), 99% (active).
As to `CCC1CCC2C3CC=C4CC(OC(C)=O)C(N)CC4(C)C3CCC12C` (configuration not stated), the growth inhibition is 6% in experiment [1] (setting [7]); 96% (active) in experiment [1] (setting [8]); 93% (active) in experiment [1] (at 50.0 µM); 9% in experiment [2] (setting [7]); 94% (active) in experiment [2] (setting [8]); 92.3% (active) in experiment [2] (at 50.0 µM). Also, the growth inhibition in experiment [3] (setting [7]) is 4%; in experiment [3] (setting [8]), 93% (active); in experiment [3] (at 50.0 µM) it was 89.2% (active); in experiment [4] (setting [7]), 45%; in experiment [4] (setting [8]) it was 95% (active); in experiment [4] (at 50.0 µM), 91.3% (active). Moreover, the growth inhibition in experiment [5] (setting [7]) is -5%; in experiment [5] (setting [8]), 95% (active); in experiment [5] (at 50.0 µM) it was 85.6% (active); in experiment [6] (setting [7]) it was 12%; in experiment [6] (setting [8]), 94% (active); in experiment [6] (at 50.0 µM), 91.8% (active).
With `COc1cc2cnc(-c3ccccc3)cc2cc1OC`, the growth inhibition is 14% in experiment [1] (setting [7]); 71% (active) in experiment [1] (setting [8]); 43.5% in experiment [1] (at 50.0 µM); 11% in experiment [2] (setting [7]); 76% (active) in experiment [2] (setting [8]); 17.6% in experiment [2] (at 50.0 µM). The growth inhibition is 5% in experiment [3] (setting [7]); 63% in experiment [3] (setting [8]); 13.9% in experiment [3] (at 50.0 µM); -15% in experiment [4] (setting [7]); 99% (active) in experiment [4] (setting [8]); 26.9% in experiment [4] (at 50.0 µM). Also, the growth inhibition in experiment [5] (setting [7]) was 48%; in experiment [5] (setting [8]), 99% (active); in experiment [5] (at 50.0 µM) it was 81.3% (active); in experiment [6] (setting [7]), 13%; in experiment [6] (setting [8]), 86% (active); in experiment [6] (at 50.0 µM), 19.2%.
For `CN(C)N=Nc1c(-c2cccs2)n[nH]c1C(F)(F)F`, the growth inhibition was 98% (active) in experiment [1] (setting [7]); 99% (active) in experiment [1] (setting [8]); 99.4% (active) in experiment [1] (at 50.0 µM); 99% (active) in experiment [2] (setting [7]); 100% (active) in experiment [2] (setting [8]); 99.8% (active) in experiment [2] (at 50.0 µM). Moreover, the growth inhibition in experiment [3] (setting [7]) is 100% (active); in experiment [3] (setting [8]), 100% (active); in experiment [3] (at 50.0 µM), 99.6% (active); in experiment [4] (setting [7]) it was 99% (active); in experiment [4] (setting [8]) it was 99% (active); in experiment [4] (at 50.0 µM), 99.5% (active). Further, the growth inhibition in experiment [5] (setting [7]) is 99% (active); in experiment [5] (setting [8]) it was 99% (active); in experiment [5] (at 50.0 µM) it was 99.5% (active); in experiment [6] (setting [7]), 99% (active); in experiment [6] (setting [8]) it was 99% (active); in experiment [6] (at 50.0 µM), 99.6% (active).
As to `C=CCc1cc([N+](=O)[O-])ccc1O`, the growth inhibition is -4% in experiment [1] (setting [7]); 80% (active) in experiment [1] (setting [8]); 76.5% (active) in experiment [1] (at 50.0 µM); 1% in experiment [2] (setting [7]); 85% (active) in experiment [2] (setting [8]); 92.1% (active) in experiment [2] (at 50.0 µM). Further, the growth inhibition was -2% in experiment [3] (setting [7]); 87% (active) in experiment [3] (setting [8]); 94.6% (active) in experiment [3] (at 50.0 µM); -3% in experiment [4] (setting [7]); 85% (active) in experiment [4] (setting [8]); 88.7% (active) in experiment [4] (at 50.0 µM). Also, the growth inhibition in experiment [5] (setting [7]) was 3%; in experiment [5] (setting [8]), 85% (active); in experiment [5] (at 50.0 µM), 92.3% (active); in experiment [6] (setting [7]), -4%; in experiment [6] (setting [8]), 93% (active); in experiment [6] (at 50.0 µM), 90.8% (active).
Regarding `O=C1CSC(=S)N1Cc1ccncc1`, the growth inhibition in experiment [1] (setting [7]) was 2%; in experiment [1] (setting [8]), 38%; in experiment [1] (at 50.0 µM), 39.1%; in experiment [2] (setting [7]), -14%; in experiment [2] (setting [8]), 37%; in experiment [2] (at 50.0 µM), 40.9%. Also, the growth inhibition is -8% in experiment [3] (setting [7]); 25% in experiment [3] (setting [8]); 57.5% in experiment [3] (at 50.0 µM); 24% in experiment [4] (setting [7]); 31% in experiment [4] (setting [8]); 18.6% in experiment [4] (at 50.0 µM). Also, the growth inhibition was 12% in experiment [5] (setting [7]); 29% in experiment [5] (setting [8]); 65.5% in experiment [5] (at 50.0 µM); -16% in experiment [6] (setting [7]); 71% (active) in experiment [6] (setting [8]); 39.3% in experiment [6] (at 50.0 µM).
Consider `CC(C)n1nnc2ccccc2c1=Nc1ccccc1`, for which the growth inhibition in experiment [1] (setting [7]) is 1%; in experiment [1] (setting [8]) it was 85% (active); in experiment [1] (at 50.0 µM), 96.1% (active); in experiment [2] (setting [7]) it was -6%; in experiment [2] (setting [8]), 95% (active); in experiment [2] (at 50.0 µM), 97% (active). The growth inhibition in experiment [3] (setting [7]) was -2%; in experiment [3] (setting [8]), 89% (active); in experiment [3] (at 50.0 µM), 96.2% (active); in experiment [4] (setting [7]), 6%; in experiment [4] (setting [8]), 16%; in experiment [4] (at 50.0 µM) it was 91.3% (active). Also, the growth inhibition in experiment [5] (setting [7]) was 0%; in experiment [5] (setting [8]), 63%; in experiment [5] (at 50.0 µM), 95.5% (active); in experiment [6] (setting [7]), 16%; in experiment [6] (setting [8]), 90% (active); in experiment [6] (at 50.0 µM), 96.5% (active).
With `CCN(CC)C(=S)N/N=C/c1cc(OC)ccc1O`, the growth inhibition in experiment [1] (setting [7]) was -15%; in experiment [1] (setting [8]) it was 65%; in experiment [1] (at 50.0 µM), 69.9%; in experiment [2] (setting [7]) it was -43%; in experiment [2] (setting [8]), 93% (active); in experiment [2] (at 50.0 µM) it was 73.2% (active). Moreover, the growth inhibition in experiment [3] (setting [7]) was -33%; in experiment [3] (setting [8]), 95% (active); in experiment [3] (at 50.0 µM) it was 62.4%; in experiment [4] (setting [7]), -6%; in experiment [4] (setting [8]), 62%; in experiment [4] (at 50.0 µM), 53.5%. Further, the growth inhibition in experiment [5] (setting [7]) was -38%; in experiment [5] (setting [8]), 84% (active); in experiment [5] (at 50.0 µM), 61.5%; in experiment [6] (setting [7]) it was -30%; in experiment [6] (setting [8]), 78% (active); in experiment [6] (at 50.0 µM), 26.6%.
`CC(CCCN(C)Cc1ccccc1)Nc1ccnc2cc(Cl)ccc12` (configuration not stated): the growth inhibition was 88% (active) in experiment [1] (setting [7]); 99% (active) in experiment [1] (setting [8]); 99% (active) in experiment [1] (at 50.0 µM); 53% in experiment [2] (setting [7]); 100% (active) in experiment [2] (setting [8]); 98.3% (active) in experiment [2] (at 50.0 µM). Besides, the growth inhibition is 99% (active) in experiment [3] (setting [7]); 99% (active) in experiment [3] (setting [8]); 99.5% (active) in experiment [3] (at 50.0 µM); 41% in experiment [4] (setting [7]); 99% (active) in experiment [4] (setting [8]); 99.4% (active) in experiment [4] (at 50.0 µM). The growth inhibition in experiment [5] (setting [7]) is 86% (active); in experiment [5] (setting [8]) it was 99% (active); in experiment [5] (at 50.0 µM), 99.5% (active); in experiment [6] (setting [7]), 99% (active); in experiment [6] (setting [8]), 99% (active); in experiment [6] (at 50.0 µM), 98% (active).
